High-throughput results deposited in PubChem BioAssay by National Center for Advancing Translational Sciences (NCATS).
SARS PLpro yeast: qHTS of Yeast-based Assay for SARS-CoV PLP; Potency, µM (top dose mostly 32.9 µM), for inactives: top-dose activity, positive = growth rescue, actives largely listed as activators; hit rate 0.19% among 330,000; AID 485353, 2010; S. cerevisiae expressing SARS-CoV PLpro, growth rescue; further: potency means the concentration at half of the fitted maximal effect; 0% is about no effect; nearly all actives have a fitted effect of over 55% in size
NS1 function inh: qHTS Assay for Inhibitors of Influenza NS1 Protein Function. Potency, µM (highest dose often 46.1 µM), for inactives: at the highest dose activity, positive = more growth. hit rate 0.4% among 270,000; further: potency means the concentration at half of the fitted maximal effect; actives are rising curves; nearly all actives have a fitted effect of over 50% in size
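S. cerevisiae expressing influenza A NS1, grown in glucose, washed, then diluted 1:100 into pH 6.0 -URA galactose medium with 23 nl compound. Growth recovery read as OD600; NS1-free strain serves as control.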
Shiga toxin inh: A qHTS for Small Molecule Inhibitors of Shiga Toxin | AID 2315, 2010 | inhibition, % at 38.7 µM | Vero cells, Shiga toxin protein synthesis inhibition reporter | hit rate 9.2% among 290,000; in the data active means inhibition mostly above about 28%, no sharp cut-off; inactive means mostly below about 43%; further: 0% is about no effect
Pf growth 96h: Primary qHTS for delayed death inhibitors of the malarial parasite plastid, 96 hour incubation | P. falciparum luciferase reporter growth, 96 h | AID 504834, 2011 | Potency, µM (series often up to 28.7 µM), without a hit: at the top dose activity change, negative = inhibition, usual class: inhibitors | hit rate 6.9% among 320,000; active means well fitted inhibition curve with a large enough effect; inconclusive means small, poorly fitted or top-dose-only effect, or another doubt; inactive means no such curve, though single readings can be large or run the other way; further: potency means the concentration at half of the fitted maximal effect; on the % scale 0 is the no-effect control and ±100 the full control effect
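96 h incubation, 37 C, 5% CO2, of luciferase-reporter P. falciparum-infected RBCs (2% hematocrit, 0.05% parasitemia final) with test compounds; endpoint luminescence.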
CHX counter: Cycloheximide Counterscreen for Small Molecule Inhibitors of Shiga Toxin | cell reporter, cycloheximide protein synthesis inhibition counterscreen | max response, % | hit rate 12% among 300,000; in the data active means max response mostly above about 13%, no sharp cut-off; inactive means mostly below about 14%; further: read at 38.3 µM for the half of the compounds with a filed dose; 0% is about no effect
Pf growth 48h: Primary qHTS for delayed death inhibitors of the malarial parasite plastid, 48 hour incubation; P. falciparum luciferase growth in erythrocytes, 48 h; Potency, µM (series often up to 28.7 µM), inactives show at the highest dose activity change, negative = inhibition, most hits filed as inhibitors; hit rate 5.9% among 310,000; AID 504832, 2011; active means well fitted inhibition curve with a large enough effect; inconclusive means small, poorly fitted or top-dose-only effect, or another doubt; inactive means no such curve, though single readings can be large or run the other way; further: potency means the concentration at half of the fitted maximal effect; on the % scale 0 is the no-effect control and ±100 the full control effect
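In quantitative HTS format, infected erythrocytes bearing luciferase-reporter parasites were treated for a single generation at 37 C. Luminescence after adding detection reagent served as the growth measure.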
* = called active by the depositor; i = inactive; ? = inconclusive; . = no result given; [ ] = another dose, or the depositor's remark. Shown are actives, neighbours in structure and some others; about 21% of the full set was active somewhere. Unless noted, the call rests on the fitted dose curve.

SMILES	SARS PLpro yeast	NS1 function inh	Shiga toxin inh	Pf growth 96h	CHX counter	Pf growth 48h
CCOC(=O)C1(Cc2cccc(OC)c2)CCCN(C(=O)c2cc(CC(C)C)[nH]n2)C1 (configuration not stated)	-1%	-9%	87*	?	53*	-22%
COc1cc(NC(=S)NN2CCN(C)CC2)cc(OC)c1OC	0%	13%	-15	-2%	-1	-8%
CCOc1ccc(S(=O)(=O)N(C)c2ccc(OCC(=O)NCC3CCCCC3)cc2)cc1	-8%	.	.	.	.	.
CN1C=C/C(=C\c2cc[n+](C)c3ccccc23)c2ccccc21	-6%	.	-17	12µM*	-3	?
COc1ccc(N(CC(=O)N2CCOCC2)S(C)(=O)=O)cc1Cl	-1%	5%	-3	12µM*	-2	-14%
Cn1c(=O)c2c(nc(NCc3ccco3)n2C/C=C/c2ccccc2)n(C)c1=O	0%	-35%	5	9.3µM*	-3	8.3µM*
COc1ccc(O)c(C(=O)c2cc(C#N)c(=O)n(-c3ccc(Cl)cc3)c2)c1	0%	3%	-1	5.9µM*	6	7.4µM*
CON(C)S(=O)(=O)c1cccc(C(=O)Nc2ccc(S(=O)(=O)NC3=NCCCCC3)cc2)c1	-2%	.	.	?	.	?
O=C(Cc1ccccc1)Oc1coc(CSc2ncccn2)cc1=O	-1%	.	5	11%	-5	11%
O=C(Nc1ccccc1NC(=O)c1ccco1)c1ccco1	7%	?	-5	.	4	0%
CN(C)c1cccc(C(=O)NNC(=S)NC2CCCC2)c1	0%	-8%	34	-22%	18*	106%
CCn1cc(CCC(=O)NC2CCCC2)c2ccccc21	0%	-9%	20	-7%	16	?
COC(=O)C(C)NC(=O)C(C)NC(=O)OCc1ccccc1 (configuration not stated)	0%	2%	-6	.	-2	27%
CCN1CCN(C(=O)Cc2ccc(C)cc2)CC1	-5%	1%	42	14%	22*	16%
COc1cc(NC(=O)/C=C/c2ccccc2[N+](=O)[O-])cc(OC)c1	3%	-2%	19	-7%	15*	48%
O=C1NC2(CCCCC2)C(=O)N1CC(=O)N(Cc1ccccc1)c1ccccc1	-9%	12%	26	-13%	-2	3%
COc1cccc(C(=O)N/N=C(\C)CC(=O)Nc2ccc(N(C)C)cc2)c1	1%	-48%	57	5%	41*	-50%
Cc1ccc2nc(NS(C)(=O)=O)sc2c1	-1%	2%	33	-9%[5.75 µM]	6	27%
CC1=NN(c2nc(-c3ccc(C)cc3)cs2)C(=O)C1N=Nc1cccc(C)c1 (configuration not stated)	0%	9%	29	?	20*	46%
O=C(COc1ccccc1Cl)c1ccc[nH]1	-3%	6%	57	112%	30*	114%
Cc1ccc(Nc2cc(C)c3ccc(O)cc3n2)cc1C	-1%	-52%	83*	?	43*	?
CCN(CC)CCCNc1nc2cc(OC)c(OC)cc2c2nc(-c3ccccc3)nn12	3%	2%	43	22%	-1	2.3µM*
COc1ccc(/C=C/C(=O)Nc2cc(C(F)(F)F)ccc2Cl)cc1OC	-5%	9%	-5	74%	-5	?
COc1cc(/C=N/NC(N)=S)ccc1OCC(=O)N1CCOCC1	-4%	3%	-15	100%	-8	23%
O=C(NC(=S)Nc1ccc2oc(-c3ccncc3)nc2c1)c1ccccc1F	-1%	7%	-6	-22%	-2	25%
SMILES	SARS PLpro yeast	NS1 function inh	Shiga toxin inh	Pf growth 96h	CHX counter	Pf growth 48h
O=C(Nc1ccc(Oc2ccccc2)cc1)c1cnc2n(c1=O)CCS2	-7%	4%	-3	13µM*	11	.
Cc1ccc(-c2nn(-c3ccccc3)c3[nH]c(=O)c(CNCCN(C)C)cc23)cc1	-3%	-1%	7	-10%	-1	4.7µM*
CCCCCCc1c(O)c2ccccc2[nH]c1=O	-1%	-2%	19	?	-2	-5%
CC(C)(C)c1cc(NC(=O)c2cccc(S(=O)(=O)N3CCOCC3)c2)no1	9%	-1%	28	?	-1	?
CCOC(=O)C1CCN(C(=S)Nc2cccc(C)c2C)CC1	3%	-9%	-14	48%	-2	4%
Cc1cc(C)n2nc(C(=O)N3CCCC(N4CCN(c5ccccc5C)CC4)C3)cc2n1 (configuration not stated)	-5%	-13%	-6	-12%	-2	?
O=C(Cc1ccc(Br)cc1)N1CCOCC1	-2%	-3%	23	?	11*	0%
CC(=O)N1c2ccc(S(=O)(=O)N3CCC(C(=O)NC4CCC(C)CC4)CC3)cc2CC1C (configuration not stated)	0%	-16%	-4	5.2µM*	17	?
Cc1ccc(-c2nc(C)sc2CC(=O)Nc2cccc(C)c2C)cc1	10%	2%	30	?	-2	-10%
Cc1ccc(S(=O)(=O)N2CCN(Cc3ccccc3C(F)(F)F)CC2)cc1	-19%	-23%	-3	?	2	32%
Nc1cccc(C(=O)OCC(=O)NC2CCCc3ccccc32)c1 (configuration not stated)	2%	.	17	19%	-6	12µM*
COc1cccc(NC(=O)N2CCC3(CC2)OCCO3)c1	-17%	9%	61*	?	31*	50%
CCOC(=O)c1c(C)oc2ccc(O)c(CN(C)C)c12	-3%	4%	-7	-56%	-1	-14%
COc1ccc(Oc2ccc(C(F)(F)F)cc2N)cc1	0%	-5%	56*	40%	29*	?
COc1ccc(-c2csc(=NCCO)n2-c2ccccc2)cc1	2%	-5%	71*	26%	17*	-7%[0.00184 µM]
Cc1ccc2nc(NC(=O)c3ccc4c(c3)OCO4)sc2c1	-2%	15%	76*	427%	62*	246%
Cc1nnc(CN(C)C(=O)c2cc(COc3ccc(C)c(C)c3)on2)o1	1%	-10%	44	?	36*	11%
O=C(NC12CC3CC(CC(C3)C1)C2)c1cc(F)c(F)c(F)c1F	0%	-9%	-2	10%	-2	1%
CC(=O)c1ccc(N2CCCCC2)c(F)c1	0%	4%	-5	13%	16*	44%
CC(C)NC(=O)C(OC(=O)c1ccccc1)C(OC(=O)c1ccccc1)C(=O)O (configuration not stated)	6%	3%	-13	?	-3	?
COC(=O)c1sc(NC(=O)/C=C/c2ccc(C)o2)nc1C	6%	11%	56*	84%	33*	153%
CCN1C(=O)C(=O)c2cc(C)ccc21	11µM*	.	.	.	.	.
Cc1ccc(CCC(=O)Nc2nccs2)o1	6%	3%	17	-21%	40	17%
CC(=O)N1CN(C2CCCC2)Cc2c1sc1c2CCCC1	0%	-4%	-2	.	-1	-17%
